Activity calls are given as the source filed them.

The target in one test is Albumin (Bos taurus) (UniProt P02769). The test is described as follows: bovine serum albumin binders on microarray, profiling panel, artefact control for SMM control protein annotation, biochemical, small-molecule microarray, Alexa647 label, 635/667 nm fluorescence (AID 1118).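 Note: score merges 667 nm emission intensity and signal-to-noise per printed compound spot.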 The note with it: BSA-A647 binding, fluorescence 635 nm, higher = more signal.
Sequence of Albumin (Bos taurus) (P02769 whole entry, looked up): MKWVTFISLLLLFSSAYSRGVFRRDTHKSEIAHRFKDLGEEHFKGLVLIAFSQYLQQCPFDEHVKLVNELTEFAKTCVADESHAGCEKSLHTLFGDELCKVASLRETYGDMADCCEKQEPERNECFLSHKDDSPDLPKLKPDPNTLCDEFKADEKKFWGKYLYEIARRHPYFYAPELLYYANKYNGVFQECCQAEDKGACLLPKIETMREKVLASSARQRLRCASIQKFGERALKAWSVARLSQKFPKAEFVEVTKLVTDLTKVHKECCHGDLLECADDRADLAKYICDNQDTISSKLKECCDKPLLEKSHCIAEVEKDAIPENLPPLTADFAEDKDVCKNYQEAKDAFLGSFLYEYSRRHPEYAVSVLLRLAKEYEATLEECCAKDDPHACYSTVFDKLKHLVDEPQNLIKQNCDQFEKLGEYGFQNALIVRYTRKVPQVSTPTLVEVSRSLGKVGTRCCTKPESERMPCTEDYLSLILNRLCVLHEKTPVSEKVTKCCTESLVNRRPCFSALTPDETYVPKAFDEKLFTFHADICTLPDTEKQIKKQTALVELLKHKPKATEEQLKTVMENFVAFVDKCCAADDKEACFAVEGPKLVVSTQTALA
Test [1] can be described thus: small-molecule microarray binders of probe aXIP, primary screen, biochemical, NeuroSMM set, 635/667 nm fluorescence (AID 1119).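 Note: probe is the protein aXip251-270 applied at 1 µg/mL to compound-printed slides; binding of probe to printed compounds measured as 667 nm fluorescence plus signal to noise.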 The note with it: higher = more signal, called active from +8 up or from −8 down.
Test [2] is described as follows: small-molecule binders of probe aNOTCH3, primary screen, biochemical, small-molecule microarray, 635/667 nm fluorescence (AID 1120).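 Note: probe is a biotin-tagged antibody raised against NOTCH3 rather than NOTCH3 protein; score merges spot fluorescence near 667 nm with spot signal to noise.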 The note with it: higher = more signal.
Test [3] is described as follows: small-molecule binders of probe aNOTCH2, primary screen, biochemical, small-molecule microarray, 635/667 nm fluorescence (AID 1121).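 Note: score merges feature fluorescence read at 667 nm with its signal to noise.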 Conditions: higher = more signal.
The target in test [4] is Carbonic anhydrase 2 (Homo sapiens) (UniProt P00918). The test is described as follows: CAII small-molecule binders, profiling panel, biochemical, small-molecule microarray, Alexa647-labelled CAII (AID 1122). The note with it: CAII-A647 binding fluorescence, higher = more signal.
A short description of test [5]: COS7 lysate on small-molecule microarray, probe aHis, 635 nm (AID 1123).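 Note: z-score combines 667nm fluorescence intensity with signal-to-noise per printed compound spot.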 The note with it: COS7 cell lysate, fluorescence, higher = more signal.
Test [6] in a line: compound binding in COS7 lysate, probe aLAP1, primary screen, cell lysate, small-molecule microarray (AID 1124).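 Note: lysate comes from COS7 cells expressing LAP1 and is applied at 0.3 µg/mL; score merges spot fluorescence near 667 nm with signal-to-noise over triplicate slides.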 Conditions: probe aLAP1, fluorescence, higher = more signal.
In a further test the test system is Sam68 (KHDRBS1). The test is described as follows: Sam68 small-molecule binders, primary screen, biochemical, small-molecule microarray, 635 nm fluorescence (AID 1125).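 Note: score merges 667 nm channel intensity with signal to noise over triplicate slides.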 Conditions: small-molecule microarray binding, higher = more signal.
In test [7] the test system is Chordin-like protein 2 (CHRDL2). The test is described as follows: CHRDL2 small-molecule binders, primary screen, biochemical, small-molecule microarray, 635 nm fluorescence (AID 1126).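 Note: printed compound slides probed with Chrdl2 protein at 4 µg/mL for 1 h at 4 C; score merges 667 nm emission intensity with signal to noise over three replicate slides.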 Conditions: small-molecule microarray binding, fluorescence 635 nm; higher = more signal.
Test [8] concerns the target Concanavalin-A (Canavalia ensiformis) (UniProt P02866). The test is described as follows: ConA small-molecule binders, primary screen, artefact control for SMM control protein annotation, biochemical, small-molecule microarray, Alexa647 label, 635 nm (AID 1127).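 Note: z combines 667 nm emission intensity with signal-to-noise across three replicate slides.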 The note with it: ConA-A647 binding fluorescence, higher = more signal.

Sequence of Concanavalin-A (Canavalia ensiformis) (P02866 whole entry, looked up): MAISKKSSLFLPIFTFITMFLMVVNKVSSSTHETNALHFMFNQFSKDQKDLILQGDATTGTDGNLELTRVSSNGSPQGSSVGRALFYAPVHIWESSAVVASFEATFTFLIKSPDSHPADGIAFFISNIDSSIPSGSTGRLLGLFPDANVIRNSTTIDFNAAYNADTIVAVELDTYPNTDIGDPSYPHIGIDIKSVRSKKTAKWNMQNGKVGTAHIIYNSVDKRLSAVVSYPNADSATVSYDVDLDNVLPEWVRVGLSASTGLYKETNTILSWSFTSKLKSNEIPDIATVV

For the compound `COC(=O)C1=CC(CCCO)=CC(c2ccc(CN3CCCC3)cc2)N(C)C=C1C(=O)OC` (stereo not given), the composite z-score in the test with Albumin (Bos taurus) is 0.935; in test [2] it was -0.105; in [3] it was 0.0334; in test [4] it was 0.866; in test [5], 1.72; in test [6], 0.181. Besides, the values for the composite z-score (with Sam68 (KHDRBS1); in test [7]; in test [8]) were 1, 0.164 and 0.361, respectively. Further, in test [1], the composite Z-score was 1.22 (inactive).
Take `COC(=O)[C@@]1(Cc2ccc(F)cc2)[C@H]2c3cc(C(=O)N(C)C)n(Cc4ccsc4Br)c3C[C@H]2CN1C(=O)c1ccccc1`: the composite z-score was 0.745 with Albumin (Bos taurus); 1.88 in test [2]; 1.08 in test [3]; 0.938 in [4]; 2.95 in test [5]; 1.65 in [6]. Further, the composite z-score with Sam68 (KHDRBS1) is 0.0161; in [7], -0.0576; in test [8] it was 1.13. In addition, the composite Z-score in [1] is -0.857 (inactive).
Consider `CCCNC(=O)[C@@]1(Sc2ccc(C)cc2)CC(=O)N(Cc2cc(C(F)(F)F)cc(C(F)(F)F)c2)[C@@H]1c1ccc(CO)cc1`, for which the composite z-score in the test with Albumin (Bos taurus) is -0.919; in [2], -0.163; in test [3] it was -0.169; in [4] it was 0.504; in test [5], 0.506; in test [6], -0.0318. In addition, the values for the composite z-score (in the test on Sam68 (KHDRBS1); in test [7]; in test [8]) were -0.528, -1.11 and -0.149, respectively. In addition, the composite Z-score in test [1] is -0.0135 (inactive).
Regarding `C=CC[C@]1(C(=O)NCCN2CCOCC2)N=C(c2ccc(OCCCO)cc2)O[C@H]1c1ccccc1`, the composite z-score in the test with Albumin (Bos taurus) is -0.051; in test [2], 0.0813; in test [3] it was 0.0564; in test [4], 0.703; in test [5], 1.51; in test [6], 0.601. In addition, the composite z-score was determined as 1.18 in the test on Sam68 (KHDRBS1), 0.708 in [7] and 0.469 in test [8]. Also, the composite Z-score in test [1] was 0.0999 (inactive).
As for `O=C1C[C@@](C(=O)NCC(F)(F)F)(c2ccc([N+](=O)[O-])cc2)[C@@H](c2ccc(CO)cc2I)N1CC12CC3CC(CC(C3)C1)C2`, the composite z-score with Albumin (Bos taurus) is 0.506; in test [2] it was -0.056; in test [3], -0.13; in [4], 0.517; in [5] it was 1.48; in test [6], 1.15. The composite z-score was 1.29 in the test on Sam68 (KHDRBS1), -0.0117 in test [7] and 1.12 in test [8]. Besides, the composite Z-score in test [1] is 0.0839 (inactive).
Consider `COc1cc(Cc2cc3c(c(-c4ccccc4)n2)[Si](C(C)C)(C(C)C)OC3)cc(OC)c1OC`, for which the composite z-score is -1.25 with Albumin (Bos taurus); -0.0682 in test [2]; -0.0028 in test [3]; 0.153 in test [4]; -0.317 in test [5]; -0.27 in test [6]. In addition, the composite z-score is -1.26 with Sam68 (KHDRBS1), 0.296 in [7] and -0.264 in [8]. Further, in [1], the composite Z-score is 0.23 (inactive).
Consider `COC(=O)Cn1c(C(=O)N(C)C)cc2c1C[C@H]1CN(C(=O)c3ccccc3)[C@@](Cc3ccccc3)(C(=O)OC)[C@@H]21`, for which the composite z-score with Albumin (Bos taurus) turned out to be 0.759; in test [2] it was 0.194; in test [3] it was 0.417; in test [4], 0.792; in test [5], 1.55; in test [6], 0.817. In addition, the composite z-score in the test on Sam68 (KHDRBS1) is -0.627; in [7] it was -0.537; in test [8], 0.169. Further, in [1], the composite Z-score was -0.265 (inactive).
Regarding `O=C1OCCC/C=C\[C@H]2OC34C=CCN(Cc5ccccc5)C(=O)[C@H]3N(CCO)C(=O)[C@@H]4C12` (stereo not given in full), the composite z-score is -0.78 with Albumin (Bos taurus); 0.157 in test [2]; -0.0658 in [3]; 0.885 in [4]; 1.11 in [5]; 0.623 in test [6]. Besides, the composite z-score in the test on Sam68 (KHDRBS1) is 0.747; in test [7] it was -0.32; in [8], -0.619. The composite Z-score in test [1] was 0.822 (inactive).
Take `CC(=O)NCCCC[C@@H]1NC(=O)[C@H]2C[C@@H](C(=O)O)[C@@H](c3cccc(OCCO)c3)N2C1=O`: the composite z-score in the test with Albumin (Bos taurus) is 0.757; in [2] it was 0.348; in test [3] it was -0.0644; in [4], 0.415; in test [5] it was 1.05; in test [6] it was 1.32. Also, the composite z-score with Sam68 (KHDRBS1) was 1.29; in test [7] it was 1.11; in test [8], 0.587. Besides, the composite Z-score in test [1] was 0.446 (inactive).
For the compound `CC(C)[Si]1(C(C)C)OCc2cc(-c3ccc(-c4ccc(Cl)c(Cl)c4)o3)nc(-c3ccc(Oc4ccccc4)cc3)c21`, the composite z-score with Albumin (Bos taurus) was -0.753; in [2], -0.292; in test [3], -0.197; in [4] it was -0.554; in test [5], -0.558; in test [6] it was -0.397. For the same compound, the composite z-score is -1.08 in the test with Sam68 (KHDRBS1), -1.24 in test [7] and -1.08 in test [8]. For the same compound, the composite Z-score in test [1] is -1.23 (inactive).
For `O=C1NC(=O)C2C1C=CC(C(O)C1CCCCC1)N2Nc1ccccn1` (stereo not given), the composite z-score with Albumin (Bos taurus) was 0.516; in test [2], 0.0351; in [3], -0.0422; in [4] it was 0.827; in test [5], 1.36; in [6], -0.636. Further, the composite z-score was 0.233 in the test on Sam68 (KHDRBS1), 0.342 in test [7] and 0.898 in test [8]. Further, the composite Z-score in test [1] was 0.468 (inactive).
Take `CCCCCN1CC=CC23O[C@@H]4/C=C\CCCOC(=O)C4[C@H]2C(=O)N(CCO)[C@@H]3C1=O` (stereo not given in full): the composite z-score is 0.73 in the test with Albumin (Bos taurus); -0.18 in test [2]; -0.14 in test [3]; 0.823 in test [4]; 2.17 in test [5]; 0.657 in [6]. In addition, the composite z-score with Sam68 (KHDRBS1) was 0.428; in [7] it was 0.323; in test [8], 0.433. The composite Z-score in test [1] is 0.0463 (inactive).
As to `C=CCOC(=O)[C@@H]1[C@H]2C(=O)O[C@H](c3ccccc3)[C@H](c3ccccc3)N2[C@H](c2ccc(OCCOC(=O)[C@@H]3C[C@@H]4C(=O)N[C@@H](CC(C)C)C(=O)N4[C@@H]3c3ccc(O)cc3)cc2)[C@@]12C(=O)Nc1ccc(I)cc12`, the composite z-score is -0.766 with Albumin (Bos taurus); 1.3 in [2]; 0.443 in [3]; 0.536 in [4]; 1.37 in test [5]; 0.166 in [6]. Further, the composite z-score in the test on Sam68 (KHDRBS1) was found to be 1.28; in [7], 1.1; in [8] it was 1.17. The composite Z-score in [1] was 0.207 (inactive).

Source of the values: PubChem BioAssay.
